Assay outcomes: PubChem, National Center for Advancing Translational Sciences (NCATS)
TRPML1 ag = qHTS for Agonists of the Human Mucolipin Transient Receptor Potential 1 (TRPML1) | AID 624414, 2012 | 0.12% of 410,000 active | activation, % (concentration not given with the values) | Mucolipin-1 (Homo sapiens), Q9GZU1 | TRPML1-expressing cells, Ca2+ dye fluorescence, FDSS; in the data active = activation above about 50%; inconclusive = mostly about 30% to 49%
Target sequence (Q9GZU1 whole entry, looked up): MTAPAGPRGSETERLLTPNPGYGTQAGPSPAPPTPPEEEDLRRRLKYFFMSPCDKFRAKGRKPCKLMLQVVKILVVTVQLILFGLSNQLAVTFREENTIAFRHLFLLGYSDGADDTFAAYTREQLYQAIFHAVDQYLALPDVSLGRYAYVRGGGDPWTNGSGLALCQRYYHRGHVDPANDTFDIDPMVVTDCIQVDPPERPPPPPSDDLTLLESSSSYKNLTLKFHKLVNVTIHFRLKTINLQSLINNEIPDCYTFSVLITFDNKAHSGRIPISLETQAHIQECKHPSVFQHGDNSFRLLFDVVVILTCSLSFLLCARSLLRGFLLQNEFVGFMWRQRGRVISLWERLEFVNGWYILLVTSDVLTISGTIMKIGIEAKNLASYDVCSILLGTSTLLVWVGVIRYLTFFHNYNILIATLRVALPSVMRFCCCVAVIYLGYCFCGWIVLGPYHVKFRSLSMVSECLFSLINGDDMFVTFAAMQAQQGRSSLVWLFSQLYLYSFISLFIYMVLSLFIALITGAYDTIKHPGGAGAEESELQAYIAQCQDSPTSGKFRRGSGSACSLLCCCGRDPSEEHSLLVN
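Cells: TRPML1-DL, 1X Tet inducer, ~16 h at 37 degrees C/5% CO2. Dye: ABD Ca8 no-wash + quencher, 45-90 min RT. Read: 10 s baseline, compound add, 110 s agonist phase; 54-4 EC80 (4uM final), 110 s antagonist phase.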
GLP1R inv ag = qHTS of GLP-1 Receptor Inverse Agonists (Inhibition Mode). Glucagon-like peptide 1 receptor (Homo sapiens), P43220. HEK293 GLP-1R CRE-luciferase, luminescence, 24 h; GLP-1R form is constitutively active. Potency, µM (top dose mostly 38.3 µM), actives largely listed as inhibitors. 1.6% of 410,000 active; also: nearly all actives have a fitted effect of over 55% in size
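Assay principle: reduced luminescence from a cAMP-responsive reporter in HEK293 cells co-expressing a constitutively active GLP-1R. Conditions: 24 hr compound incubation, 37 deg C, 5% CO2.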
TRPML1 inh = qHTS for Inhibitors of the Human Mucolipin Transient Receptor Potential 1 (TRPML1) | Mucolipin-1 (Homo sapiens), Q9GZU1 | TRPML1-inducible cells, Ca2+ dye fluorescence, FDSS; stronger effect = lower value; inhibition of EC80 agonist-evoked calcium signal | activity change, negative = inhibition, % (test concentration not listed) | 0.02% of 390,000 active | AID 624415, 2012; in the data active = activity change below about -50%; inconclusive = between about -30% and that limit;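 also: stimulus is agonist 54-4 at its EC80 concentration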
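Calcium fluorescence in TRPML1-DL cells induced overnight with Tet: a 110 s read after compound pin addition, then a 110 s antagonist read after challenge with 54-4 at 4 uM final (EC80).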
GLP1R ag = qHTS of GLP-1 Receptor Agonists. HEK293 GLP-1R CRE-luciferase, luminescence, 4-6 h; cells express a hypersensitive GLP-1R form. Potency, µM (highest dose often 45.6 µM), usual class: activators. 0.007% of 380,000 active. Glucagon-like peptide 1 receptor (Homo sapiens), P43220
GLP1R cytotox = qHTS of GLP-1 Receptor Inverse Agonists: Cytotox Screen. HEK293 cAMP-luciferase reporter cells, luminescence, 24 h. Potency, µM (titrated, usually from 38.3 µM), actives largely listed as inhibitors. 0.13% of 410,000 active;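 also: loss of luciferase light is scored as toxicity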
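To flag toxic compounds, the library was rerun on cells for 24 hr at 37 deg C and 5% CO2. Viability-linked luminescence was captured 12 min after adding luciferase detection reagent.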
Each line names hits and unclear results; the compound was inactive in the other large screens. A selection: hits, their analogues and other compounds. The true share with any hit is near 1.8%. Unless noted, calls follow the shape of the dose curve; as a rule, active = well fitted curve in the direction sought with a large enough effect; inconclusive = small, poorly fitted or top-dose-only effect, or another doubt; inactive = no such curve, though single readings can be large; an effect the other way counts as inactive or inconclusive.

CCOC(=O)c1ccc(Nc2ncnc3c2cnn3C)cc1	GLP1R cytotox inconclusive
Cc1cc(Cl)ccc1OCC(=O)Nc1ccccc1N1CCOCC1	TRPML1 ag 75.5, GLP1R inv ag inconclusive
CCC(Sc1nc2ccccc2c2nc(CCn3c(C)nc4ccccc43)nn12)C(=O)Nc1ccc(F)cc1 (configuration not stated)	none (no result: GLP1R ag)
Cc1ccc(C)c(N2CCN(C(=O)c3ccc4[nH]c(C)c(C)c4c3)CC2)c1	GLP1R inv ag 7.94µM (no result: GLP1R ag)
C(=N\Nc1nc(Nc2ccccc2)nc(N2CCOCC2)n1)/c1c[nH]c2ccccc12	GLP1R inv ag inconclusive
O=C(Nc1ccccc1N1CCCCC1)C1CCN(S(=O)(=O)c2ccccc2C(F)(F)F)CC1	GLP1R inv ag 7.9µM
O=C(NCc1ccc(F)cc1)c1ccccc1OCc1ccccc1	GLP1R inv ag 10µM
CCCCCCNC(=O)c1c(O)c2cccc3c2n(c1=O)CCC3	none
Cc1ccc(NC(=O)CSc2nc(=O)n(CCCN(C)C)c3c2CCC3)cc1F	none (no result: GLP1R ag)
COc1ccc2c(C)cc(SCC(=O)NC3CCCC3)nc2c1	GLP1R inv ag 11.2µM
COC(=O)[C@@]12C[C@@H](CC(=O)NCc3ccccc3)C(=O)N(Cc3ccccc3)C1=CCC(C)(C)C2	GLP1R inv ag 11µM (no result: TRPML1 ag, TRPML1 inh, GLP1R ag)
CCOC(=O)c1cc(-c2ccccc2)n(CCC(=O)Nc2ccc(C(F)(F)F)cc2)c1C	GLP1R inv ag 7.08µM, GLP1R cytotox inconclusive (no result: GLP1R ag)
COc1ccc2oc(C(=O)NCc3ccccc3CN3CCCC3)c(C)c2c1	GLP1R inv ag inconclusive
COc1ccc(S(=O)(=O)c2cn(C)c3cc(N4CCCC4)c(F)cc3c2=O)cc1	none (no result: GLP1R ag)
COc1cc(CNC2CCCCCCC2)cc(Br)c1OCC#N	GLP1R inv ag inconclusive, GLP1R cytotox inconclusive
CC12CCC=CC1=C(C=O)C1C2CCC2(C)C(O)CCC12 (configuration not stated)	GLP1R inv ag 11µM, GLP1R cytotox inconclusive
O=C(NCCn1cc(SCc2ccc(F)cc2)c2ccccc21)c1ccccc1F	GLP1R inv ag 7.9µM
Cc1ccc(S(=O)(=O)c2cn(Cc3ccccc3)c3cc(N4CCCC4)c(F)cc3c2=O)cc1C	none (no result: GLP1R ag)
Cc1ccc(S(=O)(=O)c2c(C)cc(C)nc2Oc2cccc(C(F)(F)F)c2)cc1	GLP1R inv ag 5µM
O=[N+]([O-])c1ccc(-c2nc(-c3cccs3)c(-c3cccs3)[nH]2)cc1	GLP1R inv ag 3.16µM, GLP1R cytotox inconclusive
CCCCN=C1NN=C(c2ccc3c(c2)OCCO3)CS1	GLP1R inv ag 8.91µM
N=c1c(S(=O)(=O)c2ccc(Br)cc2)cc2c(=O)n3ccccc3nc2n1C1CCCCC1	none
CCCN(CCC)CCCNC(=O)C1CCN(c2nc3ccc(CC)cc3s2)CC1	none (no result: GLP1R ag)
CNC(=O)c1c(O)c2cccc3c2n(c1=O)CCC3	GLP1R inv ag 1.8µM, GLP1R cytotox inconclusive
O=[N+]([O-])c1ccc(-[n+]2ccc3ccccc3c2)c([N+](=O)[O-])c1	GLP1R inv ag inconclusive, GLP1R cytotox 12.6µM
CCn1c(=S)sc2c(=O)n(-c3ccccc3)c(=S)[nH]c21	GLP1R inv ag inconclusive
COc1ccc(C(O)(C(=O)NNc2ccc(C)cc2)c2cccs2)cc1 (configuration not stated)	GLP1R inv ag 2.5µM
COc1ccc(N2CCN(CC(O)COC(c3ccc(F)cc3)c3ccc(F)cc3)CC2)cc1 (configuration not stated)	GLP1R inv ag inconclusive
CCCCN(CCCC)CCNC(=O)Cn1nc(CC)n2c(cc3sc(C)cc32)c1=O	none (no result: GLP1R ag)
CCNC(=O)c1ccc2nc(-c3ccccc3)c(-c3ccccc3)nc2c1	none (no result: GLP1R inv ag, TRPML1 inh, GLP1R ag, GLP1R cytotox)
CC(=O)N(CCCN(C)C)CCC(C)CCC=C(C)C (configuration not stated)	GLP1R inv ag 4µM
CC(=O)C1=C(c2ccc(Br)cc2)C(=O)c2ccccc2C1=O	GLP1R inv ag inconclusive, GLP1R cytotox 3.55µM
CCc1nn2c(=O)cc(COC(=O)c3ccccc3NC(=O)c3ccc(C(C)(C)C)cc3)nc2s1	none (no result: GLP1R ag)
C=CCn1c(COc2ccc(Cl)cc2)nnc1SCC(=O)N/N=C/c1cccc(O)c1	GLP1R inv ag inconclusive
C[C@@H]1CN([C@H](C)CO)S(=O)(=O)c2ccc(Br)cc2O[C@@H]1CN(C)C(=O)Nc1ccc(C(F)(F)F)cc1	GLP1R inv ag inconclusive, GLP1R cytotox inconclusive
CC1C=CC(C)C(C(=O)c2ccccc2)C1C(=O)c1ccccc1 (configuration not stated)	GLP1R inv ag 13µM
COc1cc(C=NNc2ccccc2)ccc1OC(=O)c1ccccc1	GLP1R inv ag 1µM
c1ccc(N2CCN(c3nc4cc5c(cc4s3)OCO5)CC2)cc1	none
C=CCCN(C(CC(C)C)C(=O)OC)S(=O)(=O)c1ccccc1Br (configuration not stated)	GLP1R inv ag inconclusive
Cc1c(Cl)cccc1NC(=O)CSc1ncnc2c1cnn2CCc1ccccc1	GLP1R inv ag inconclusive
O=C(Nc1ccccc1C(=O)Nc1ccc(Br)cn1)c1ccccc1Cl	GLP1R inv ag 10µM
COc1ccc(-c2cc(C(F)(F)F)n3nc(C(=O)NCC45CC6CC(CC(C6)C4)C5)cc3n2)cc1	none
CC(C)(C)OC(=O)[C@H](Cc1ccccc1)NC(=O)c1nc[nH]c1C(=O)N[C@@H](Cc1ccccc1)C(=O)OC(C)(C)C	GLP1R inv ag 10µM
COC(=O)C1=C(C)Nc2nnnn2C1c1ccccc1Cl (configuration not stated)	none
O=C(O)/C=C(/CC(=O)O)C(=O)O	none (no result: TRPML1 ag, GLP1R inv ag, TRPML1 inh, GLP1R cytotox)
Cc1ccc(-c2ccc(/C=N/N3C(=O)C4C5C=CC(C6CC56)C4C3=O)o2)c([N+](=O)[O-])c1 (configuration not stated)	GLP1R inv ag 3.5µM
O=C(NNC(=O)c1ccccc1OCc1ccccc1)c1ccccc1F	GLP1R inv ag inconclusive
CCCCN=C1NN=C(c2ccc(C)c(C)c2)CS1	GLP1R inv ag inconclusive, GLP1R cytotox inconclusive
CCn1nc(C)c(CN2CCc3c([nH]c4ccccc34)C2C(C)(C)C)c1C (configuration not stated)	GLP1R inv ag 7.08µM
Cc1ccsc1/C=N/Nc1cccc(C(=O)O)c1	GLP1R inv ag 4.47µM
